This is a sample that favours compounds with a hit; in the whole collection about 3.5% have one here.
GPR151 activ: activators of human GPR151; activation, % at 11.2 µM; 1% of 650,000 active; AID 1508602; PathHunter beta-arrestin GPR151 cells, luminescence; Q8TDV0; in the data active = activation above about 4.9%
MITF primary: blocks human microphthalmia-associated transcription factor | O75030 | AlphaScreen MITF homodimerization, bead proximity signal | inhibition, % at 2.6 µM | 0.91% of 650,000 active; in the data active = inhibition above about 50%
FBW7 activator: human FBW7 E3 ligase activation, primary screen | Q969H0 | AlphaScreen FBW7–phospho-cyclin E peptide binding, activator screen | normalized activity (activation), % at 26.1 µM | 0.13% of 650,000 active | AID 1259310; in the data active = normalized activity above about 1.9%;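 also: purified mutant Fbw7 with reduced substrate affinity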
TEAD-YAP inh: TEAD-YAP interaction inhibition | HEK-TIYL cells, TEAD-Gal4/YAP UAS-luciferase luminescence | inhibition, % at 9.12 µM | 1.4% of 640,000 active; in the data active = inhibition above about 32%
GPR151 confirm: human GPR151 activation, confirmation screen. activation, % at 11.2 µM. 6,700 tested, under 10 active. GPR151 PathHunter beta-arrestin cells, luminescence, 90 min; % of EA-reagent control over plate median. AID 1508609. shares compounds with GPR151 activ;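 active = mean percent activation across replicates above the confirmation screen cutoff of 4.91%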
GPR119 counter: activates human GPR119 in a GPR151 counter-screen; shares compounds with GPR151 activ; GPR119 PathHunter beta-arrestin cells, luminescence, 90 min; 0 = compound-well median, 100 = enzyme-acceptor control; activation, % at 11.2 µM; 0.3% of 6,700 active;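 active = mean percent activation in the counterscreen above 29.09%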;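 also: counterscreen on off-target GPR119 to flag nonselective hits from the GPR151 activator screen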
Target sequence (Q8TDV5 whole entry, looked up): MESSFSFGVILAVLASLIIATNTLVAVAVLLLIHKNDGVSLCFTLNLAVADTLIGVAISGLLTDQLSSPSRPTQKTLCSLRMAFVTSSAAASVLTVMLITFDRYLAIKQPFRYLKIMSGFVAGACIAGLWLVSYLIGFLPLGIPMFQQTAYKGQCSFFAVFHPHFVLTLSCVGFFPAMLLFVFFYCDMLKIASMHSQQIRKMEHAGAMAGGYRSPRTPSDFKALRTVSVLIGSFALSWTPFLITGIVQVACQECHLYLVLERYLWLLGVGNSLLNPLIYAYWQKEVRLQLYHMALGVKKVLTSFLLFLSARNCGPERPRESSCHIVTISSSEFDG
A number is an active result; . = inactive; / = no result given; ! = not confirmed by another sample.

SMILES	GPR151 activ	MITF primary	FBW7 activator	TEAD-YAP inh	GPR151 confirm	GPR119 counter
COc1cccc(CN2CCNC(=O)C2CC(=O)N(C)Cc2nc(C)cs2)c1OC (centres undefined)	5.7	.	.	.	.	.
O=C1N(Cc2ccccc2)CCN1c1ccc(C(F)(F)F)cn1	.	.	.	.	/	/
OC1CCC(Nc2ncc(-c3cnn(Cc4ccccc4)c3)n3ccnc23)CC1 (centres undefined)	.	.	.	.	/	/
CC(C)NC(=O)c1ccc(C(=O)C(F)(F)F)cc1	5.6	.	.	.	.	.
COc1ccc(CNC(=O)Cn2nnc(-c3ccc(NC(=O)c4ccncc4)cc3)n2)cc1	.	.	.	.	/	/
CCCCOc1ccc(C(=O)N/C(=C/c2ccc(Cl)cc2)C(N)=O)cc1	9.8	.	.	.	.	.
COc1cc(Cl)cc(/C=C2\C(=O)NN(c3ccccc3)C2=O)c1O	5.7	.	.	.	.	.
COCCNC(=O)c1cc(-c2cccc(O)c2)on1	.	.	.	.	/	/
Cc1cccc(NC(=O)NNC(=O)c2ccc(OCC(C)C)cc2)c1C	.	.	.	.	/	/
COc1cccc(NS(=O)(=O)c2ccc(OC)c(Cl)c2Cl)c1	.	.	.	.	/	/
CCN(CC)CCNC(=O)c1cc(Cl)c(N)cc1OC	6.6!	.	.	.	.	.
Cc1ccc(CN2CCNC(=O)C2CC(=O)NCc2cc(C(F)(F)F)ccc2F)cc1 (centres undefined)	6.5	.	.	.	.	.
CCC(Sc1nc2ccccc2c(=O)n1CCc1ccc(OC)c(OC)c1)C(=O)N(CC)CC (centres undefined)	6.0	.	.	.	.	.
COc1cccc(OCC(O)CN2C(=O)CCC2CCNCc2ccccc2)c1 (centres undefined)	.	.	.	.	/	/
O=C(C1CCCCC1)N1CCC(c2nc3ccccc3[nH]2)CC1	5.8	.	.	.	.	.
COc1cc(Nc2nc(NCc3cccc(C(F)(F)F)c3)c3ncn(CCN4CCCC4=O)c3n2)cc(OC)c1OC	5.3	.	.	.	.	.
C/C(=N\NC(=O)c1ccc(F)cc1)c1ccc([N+](=O)[O-])o1	.	.	.	.	/	/
CC1(C(=O)NNC(=O)/C=C\c2ccccc2)CC1(Br)Br (centres undefined)	.	.	.	.	/	/
COc1ccc(C(=O)c2sc3nc(C)cc(C)c3c2N)c(OC)c1	7.0	.	.	.	.	.
CCOC(=O)C1=C(C)N=c2s/c(=C/c3ccc4cc(C)ccc4n3)c(=O)n2C1c1ccc(N(C)C)cc1 (centres undefined)	.	.	.	.	/	/
Cn1c2ccccc2c2nnc(SCC(=O)c3ccccc3)nc21	5.5	.	.	.	.	.
O=C(Nc1ccccc1)c1ccc2nc(-c3cccs3)sc2c1	.	.	.	.	/	/
CCOc1ccccc1-c1nnc(SCC(=O)NCc2ccccc2)o1	6.9	.	.	.	.	.
O=C(O)c1ccccc1N=Cc1c(O)[nH]c2ccccc12	.	.	.	.	/	/
COc1cc(Nc2nc(NCc3cccnc3)nc3c2ncn3CCN2CCCC2=O)cc(OC)c1OC	5.0	.	.	.	.	.
SMILES	GPR151 activ	MITF primary	FBW7 activator	TEAD-YAP inh	GPR151 confirm	GPR119 counter
O=[N+]([O-])c1cc2c(cc1CN1CCN(CCO)CC1)OCO2	.	.	.	.	/	/
COC(=O)CN1C(=O)S/C(=C/c2ccco2)C1=O	7.0	.	.	.	.	.
COC1CCN(c2nc3nonc3nc2NCc2cccs2)CC1	8.8	.	.	.	.	.
CNC(=O)c1cncnc1Nc1cc(Nc2ccc3c(c2)CC(=O)N3)ncc1C(F)(F)F	.	.	.	.	/	/
Cc1nc(N2CCCC2)c2cc(C)sc2n1	.	.	.	.	/	/
CCN1C/C(=C\c2cccn2C)C(=O)/C(=C/c2cccn2C)C1	.	.	.	.	/	/
COCCNC(=O)c1ccc(N2CC3CC(C2)c2cccc(=O)n2C3)c(NC(=O)c2cccs2)c1 (centres undefined)	.	.	.	.	/	/
COc1ccc(/C=C2/C(=O)NC(=O)N(c3cc(OC)ccc3OC)C2=O)c(OC)c1	.	.	.	.	/	/
O=C(NC1CCN(S(=O)(=O)c2ccc(F)cc2)CC1)c1ccco1	.	.	.	.	/	/
O=C1CCCN1CCCNc1nc(NCCCN2CCCC2=O)c2ncn(C3CCCCC3)c2n1	.	.	.	.	/	/
Cc1c(C#N)c2nc3c(c(-c4ccccc4)c2n1-c1ccccc1)C(=O)CC(C)(C)C3	.	.	.	.	/	/
O=C(CCN1c2ccccc2Sc2ccccc21)N1CCOCC1	5.8	.	.	.	.	.
Nc1ncnc(Nc2ccc(S(=O)(=O)Nc3ncccn3)cc2)c1[N+](=O)[O-]	4.9	.	.	.	.	.
COCc1cc(C)nc(SCC(=O)O)c1C#N	5.9	.	.	.	.	.
COc1ccc(C(=O)Nc2c(C)csc2C(=O)O)cc1	4.9	.	.	.	.	.
CC(=O)N1N=C(c2ccccc2)CC1c1cn(-c2ccccc2)nc1-c1ccc(C)cc1 (centres undefined)	6.0	.	.	.	.	.
CCCCCCCC(=O)Nc1ccc(C(=O)Nc2ccc(I)cc2C)cc1	.	.	.	.	/	/
COc1ccc(CCn2c(SCC(=O)c3ccc(F)cc3)nc3ccccc3c2=O)cc1OC	5.4	.	.	.	.	.
CCC(C)c1ccccc1OCCCNCCN (centres undefined)	.	.	.	.	/	/
Cc1c(C#N)c2nc3c(c(-c4ccccc4)c2n1-c1ccccc1)CCCC3	6.1	.	.	.	.	.
CCC(=O)NC(c1nnc2n1CCN(Cc1ccc(C)c(C)c1)CC2)C(C)C (centres undefined)	9.8	.	.	.	.	.
Cc1cc(C)n(/N=C/c2cc(Br)ccc2O)c(=O)c1C#N	.	.	.	.	/	/
CCSc1nnc(NC(=O)Cc2c(F)cccc2Cl)s1	.	.	.	.	/	/
COc1ccc(-c2noc(N3CCN(c4ccc(C)cc4)C(C)C3)n2)cc1 (centres undefined)	5.0	.	.	.	.	.
CC(C)CC(OC(=O)CN1C(=O)COc2ccccc21)C(=O)NC1CCCCC1 (centres undefined)	.	.	.	.	/	/
SMILES	GPR151 activ	MITF primary	FBW7 activator	TEAD-YAP inh	GPR151 confirm	GPR119 counter
Cc1ccc(-c2csc3nnc(SCC(=O)NC(N)=O)n23)cc1	6.3	.	.	.	.	.
CCCCc1ccc(C(=O)N/C(=C\c2ccc(C)cc2)C(=O)Nc2ccc([N+](=O)[O-])cc2OC)cc1	.	.	.	.	/	/
O=C(Cc1ccccc1)Nc1nc(-c2ccc3c(c2)OCCO3)cs1	.	.	.	.	/	/
CCC(C)CC(=O)N1CCc2nnc(CNC(=O)CCc3cccnc3)n2CC1 (centres undefined)	9.0	.	.	.	.	.
COc1cc(C(=O)Nc2cc3c(ccc4ccccc43)oc2=O)cc(OC)c1OC	.	.	.	.	/	/
NC(=O)c1cc2cc(Cl)ccc2oc1=Nc1ccccc1	5.8	.	.	.	.	.
COCC(C)NC(=O)/C=C/c1ccccc1[N+](=O)[O-] (centres undefined)	.	.	.	.	/	/
O=C1C2C3c4ccccc4C([N+](=O)[O-])(c4ccccc43)C2C(=O)N1c1ccc(F)cc1 (centres undefined)	.	.	.	.	/	/
C=CCNC(=O)C1CCN(C(=O)NCc2ccccc2)CC1	10.0	.	.	.	.	.

Screening data (PubChem BioAssay)
